# Results reported in PubChem BioAssay (NCI).
# About 79,000 compounds went through this panel and 15% of them were active in at least one assay; those are over-represented in the sample as a whole. Unmarked numbers belong to inactive results. Activity calls are given as the source filed them. Rule as the data show it: active = growth inhibition above about 70%; inactive = the rest.
# Legend:
# [1] = NCI Yeast Anticancer Drug Screen. Data for the rad50 strain (AID 155);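 also: 0% = growth of vehicle-only cultures of the same strain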; settings: S. cerevisiae rad50 strain growth inhibition, active compounds read high
# How it was run: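 Vehicle-treated cultures provide the reference for the growth inhibition reported for compound-exposed, repair-deficient yeast.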
# [2] = NCI Yeast Anticancer Drug Screen. Data for the mec2-1 strain (AID 157); settings: S. cerevisiae mec2-1 strain, active compounds read high
# How it was run: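 Yeast mec2-1 mutant treated with compound. Readout: growth inhibition vs vehicle controls.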
# [3] = NCI Yeast Anticancer Drug Screen. Data for the sgs1 mgt1 strain (AID 161);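 also: 0% = growth of cultures given vehicle only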; settings: S. cerevisiae sgs1 mgt1 strain, active compounds read high
# How it was run: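 Mutant yeast exposed to compound; growth scored against vehicle-only wells.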
# [4] = NCI Yeast Anticancer Drug Screen. Data for the cln2 rad14 strain (AID 165);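 also: 0% = growth equal to vehicle treated cultures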; settings: S. cerevisiae cln2 rad14 strain, active compounds read high
# How it was run: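 cln2 rad14 yeast strain; compound exposure; growth inhibition read vs vehicle controls.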
# [5] = NCI Yeast Anticancer Drug Screen. Data for the bub3 strain (AID 167); settings: S. cerevisiae bub3 mutant strain, active compounds read high
# How it was run: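 Mutant yeast screening strain plus compound; vehicle-treated cultures serve as the 0% inhibition reference.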
# [6] = NCI Yeast Anticancer Drug Screen. Data for the mlh1 rad18 strain (AID 175); settings: S. cerevisiae mlh1 rad18 strain growth inhibition, active compounds read high
# How it was run: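 Yeast w/ defined DNA-repair lesions; compound exposure; growth vs vehicle controls → % inhibition.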
# [7] = at 5.0 µM (retest, dose inferred, filed as 0.5)
# [8] = at 50.0 µM (retest, dose inferred, filed as 5.0)
SMILES,"growth inhibition [1, 7] [%]","growth inhibition [1, 8]",growth inhibition ([1]; at 50.0 µM),"growth inhibition [2, 7]","growth inhibition [2, 8]",growth inhibition ([2]; at 50.0 µM),"growth inhibition [3, 7] [%]","growth inhibition [3, 8]",growth inhibition ([3]; at 50.0 µM),"growth inhibition [4, 7] [%]","growth inhibition [4, 8]",growth inhibition ([4]; at 50.0 µM),"growth inhibition [5, 7]","growth inhibition [5, 8]",growth inhibition ([5]; at 50.0 µM),"growth inhibition [6, 7] [%]","growth inhibition [6, 8]",growth inhibition ([6]; at 50.0 µM)
CCCCC1(CC)COC(c2ccccc2OC)OC1 (stereo not given),-6,88% (active),-28.4%,-5%,88% (active),2.45%,-1,81% (active),5.5%,-9,65%,-9.85%,31%,92% (active),76.5% (active),-2,87% (active),-17.2%
CCOC(=O)C12CCSC1C1(C#N)C(C#N)=CC2(N=P(c2ccccc2)(c2ccccc2)c2ccccc2)n2c(=O)n(-c3ccccc3)c(=O)n21 (stereo not given),45,29%,68%,93% (active),18%,39.9%,28,8%,59.9%,32,34%,58.5%,96% (active),46%,88.5% (active),46,31%,53.9%
CC(C)(C)OC(=O)N(CCCCNCc1ccc2ccccc2c1)CCCNCc1ccc2ccccc2c1,17,99% (active),91% (active),19%,99% (active),92.6% (active),-7,99% (active),76.5% (active),3,98% (active),89% (active),18%,97% (active),90.5% (active),26,99% (active),91% (active)
Cc1cc(OCCl)ccc1[N+](=O)[O-],-2,26%,30.4%,-2%,32%,25.6%,-16,67%,39.1%,-1,55%,15.6%,15%,58%,19.9%,1,80% (active),74.8% (active)
COc1ccc(C2=C/C(=C3\C(=O)Oc4ccccc4C3=O)SS2)cc1,0,32%,-5.95%,-2%,7%,-1.6%,2,50%,-3.75%,1,36%,38.5%,3%,24%,-3.75%,-2,32%,1.2%
CCCCOC(=O)C(=O)/C(=C/N1C(=O)/C(=C/C(C)=C/c2ccccc2)SC1=S)C(=O)C=C(C)C,0,8%,39.7%,-13%,10%,63.4%,-10,5%,50.5%,-25,11%,46.8%,-10%,26%,68%,1,14%,71.1% (active)
NN(c1ccccc1)c1cccc2ccccc12,2,96% (active),-16.4%,-1%,97% (active),3.7%,1,97% (active),39.1%,-4,95% (active),-23.8%,-1%,96% (active),75.9% (active),1,96% (active),25.1%
O=[N+]([O-])c1ccc(CO)o1,10,68%,93.1% (active),0%,10%,38.8%,2,14%,76.4% (active),3,-2%,29.1%,0%,1%,26.7%,6,33%,84.5% (active)
Cc1ccc(N=Nc2ccc(N)c3ccccc23)c(S(N)(=O)=O)c1,-4,38%,27.1%,0%,24%,1.95%,-1,51%,44.9%,-2,29%,70.8% (active),-6%,61%,22.2%,0,61%,13.1%
COc1ccc(OCC(O)CN2CCN(c3cccc(Cl)c3)CC2)cc1 (stereo not given),-2,-3%,72.5% (active),15%,28%,37.6%,1,23%,95.5% (active),-6,-7%,33.6%,-4%,8%,42.6%,20,31%,69.9%
